Screening results: PubChem BioAssay, several laboratories
Sampled rows, rich in hits. Any-hit rate of the full collection: about 2.2%.
PLCg1 inh – blocks human PLC-gamma1 enzyme activity | AID 720700 | P19174 | hit rate 0.84% among 370,000 | inhibition, % at 12.2 µM | purified PLC-gamma1, fluorogenic substrate, fluorescence; in the data active means inhibition above about 9.5%
FAS TE block – blocks the thioesterase domain of human fatty acid synthase; P49327; recombinant FAS-TE, OMFH fluorogenic substrate, fluorescence endpoint; inhibition, % at 15 µM; hit rate 0.67% among 360,000;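 active means compounds whose normalised, plate-corrected inhibition of enzyme fluorescence in the single-dose primary screen is 50% or more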;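 further: 0% = DMSO with enzyme and 100% = substrate without enzyme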
PLC-beta3 inh – PLC-beta3 (human) inhibition, primary screen; hit rate 0.18% among 370,000; inhibition, % at 12.2 µM; Q01970; Purified PLC-beta3, fluorogenic substrate, fluorescence; in the data active means inhibition above about 11%;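 further: 0% = median of compound wells on plate and 100% = full blocker control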
H9c2 protect – modulators protecting cardiomyocytes from myocardial damage | hit rate 0.63% among 360,000 | H9c2 cardiomyocytes, H2O2 injury protection, ATPLite, 2 h | protection from H2O2 cell death, % at 20 µM;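 active means compounds giving at least 50% protection of heart cells from peroxide-induced death in the single-dose screen, raw or plate-pattern-corrected value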;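 further: 0% = DMSO wells with peroxide and 100% = DMSO wells without peroxide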
Active calls of the source: *; i = inactive; / = no result given.

SMILES	PLCg1 inh	FAS TE block	PLC-beta3 inh	H9c2 protect
COc1ccccc1OCC(=O)NC1CCCCCC1	1	-4	0	0
CCN(C[C@H]1N[C@@](C)(C(=O)OC)[C@H]2C(=O)N(Cc3ccccc3)C(=O)[C@@H]12)C(=O)c1ccc(C(C)(C)C)cc1	3	-1	4	57*
O=C(N/N=C/c1cn(-c2ccccc2)nc1-c1cccnc1)c1ccccc1	4	2	1	61*
COc1cc(/C=C/c2nnc3c4ccccc4ncn23)cc(OC)c1OC	-138	8	-172	68*
Cc1ccc(N(CCC#N)C(=O)CSc2nc3ccccc3c(=O)[nH]2)cc1	-2	-6	0	80*
CCCn1c(SCC(=O)NC2CCC(C)CC2)n[nH]c1=O (stereo unspecified)	2	-6	1	9
COc1ccc2c(c1)[C@H]1[C@H](CO2)[C@H](c2ccccc2)[C@]2(C)C(=O)Nc3cc(Cl)ccc3C(=O)N12	/	89*	/	-9
Cc1csc(SCc2nc3sc4c(c3c(=O)[nH]2)CCC4)n1	0	-4	-2	52*
Cc1ccc(S(=O)(=O)N2c3ccccc3C[C@H]2CCC(=O)c2ccccc2)cc1	-3	/	-6	/
CC[C@H]1C/C=C\Cc2ccccc2[C@@H](C(=O)C[C@@H](O)CC(C)=O)OC1=O	-5	0	-8	-5
CC(Oc1ccccc1Cl)C(=O)N1CCCN(C)CC1 (stereo unspecified)	0	-4	-6	3
CC[C@@]12C(=O)N(c3cccc(F)c3)C(=O)N1[C@H](c1ccc(F)cc1)[C@@H]1C(=O)N(C3CCCCC3)C(=O)[C@@H]12	/	31	/	-9
CC(C)=NNc1cnnc2ccc([N+](=O)[O-])cc12	/	3	/	56*
O=C(CCC(=O)N1CCN(S(=O)(=O)c2ccc(Cl)cc2)CC1)NCc1ccccc1	0	-2	2	-10
COc1ccc(CN2C(=O)C(CC(=O)NC3CC3)CC(C(=O)N3CCOCC3)=C2C)cc1 (stereo unspecified)	5	-9	1	1
O=C1[C@H]2[C@@H](c3ccc(F)cc3)N3C(=O)N(c4ccc(Br)cc4)C(=O)[C@@]3(Cc3ccc(Cl)cc3)[C@H]2C(=O)N1C1CCCCC1	1	94*	1	1
Cn1c(O)c(C=Nc2ccc(N3CCOCC3)cc2)c(=O)n(C)c1=S	2	-39	-4	10
O=C1CN(S(=O)(=O)c2ccc(F)cc2)CCN1	-1	-7	2	12
CC(=O)N1CCOc2ccc(S(=O)(=O)Nc3ccc(C)cn3)cc21	3	-6	-12	-2
CCOC(=O)C1=CCN(S(=O)(=O)c2ccc(Br)cc2)C1c1ccc(C)cc1 (stereo unspecified)	4	24	-2	-1
COc1ccccc1C(=O)NC(=O)COC(=O)Cc1n[nH]c(=O)c2ccccc12	3	-8	-3	32
CC1CCCN(Cc2nc3c(c(=O)n(C)c(=O)n3C)n2CCCc2ccccc2)C1 (stereo unspecified)	2	2	1	55*
Cc1ccc(S(=O)(=O)NCCC(=O)NNc2c(F)c(F)cc(F)c2F)cc1	6	-5	1	0
COc1ccc(OCc2cc(C(=O)N3CCCC(O)C3)no2)c2ccccc12 (stereo unspecified)	-4	2	-9	-6
Cc1cc(C(=O)COc2ccccc2C(N)=O)c(C)n1C	2	-1	-4	52*
SMILES	PLCg1 inh	FAS TE block	PLC-beta3 inh	H9c2 protect
CCN(CC)c1ccc(C(=C2C=CC(=[N+](CC)CC)C=C2)c2ccccc2)cc1	2	82*	3	-21
COc1ccc(-c2cnnc(N/N=C/c3ccc(-c4ccc([N+](=O)[O-])cc4)o3)n2)cc1	-2	-15	-2	19
CN(C)c1cccc(CNC(=O)c2csc([C@@H]3C[C@H](O)[C@@H](CO)O3)n2)c1	4	-3	2	9
CC12CCC(C(=O)N(CSC(=S)N/N=C\c3ccccc3O)C1=O)C2(C)C (stereo unspecified)	-9	15	-6	52*
CC(=O)Nc1ccc(NC(=O)c2nc(S(=O)(=O)Cc3cccc(C)c3)ncc2Cl)cc1	3	27	-1	-12
Cc1ccc(C)c(NC(=O)C(Sc2ncnc3ccccc23)c2ccccc2)c1 (stereo unspecified)	/	-12	/	55*
O=C(CN1CCN(C/C=C/c2ccccc2)CC1)Nc1cc([N+](=O)[O-])ccc1Cl	-1	22	-1	7
CC(=NNC(=O)CSc1nnc(-c2ccccc2)n1-c1ccccc1)c1ccc2ccccc2c1	-6	/	-7	/
CS(=O)(=O)Nc1cccc(NC(=O)c2cccc3c(-c4cccc(C(N)=O)c4)coc23)c1	2	-6	3	54*
CC(C)C[C@H](NC(=O)c1[nH]cnc1C(=O)N[C@@H](C)C(=O)OCc1ccccc1)C(=O)OCc1ccccc1	11*	17	1	-15
Cc1ccc(CN(C)C(=O)COC(=O)CSc2ccc(C(N)=O)cc2[N+](=O)[O-])cc1	0	6	-8	58*
